Test results published in PubChem BioAssay (NCATS).
Records with an inconclusive call do not appear. Entries that show only a call come without a potency. The source made the active and inactive calls. Calls come from the whole dose curve; as a rule, active = well fitted inhibition curve with a large enough effect; inconclusive = small, poorly fitted or top-dose-only effect; inactive = flat fitted curve, though single readings scatter.
Potency is the fitted concentration of half-maximal effect.

Each compound was assayed against Luciferin 4-monooxygenase (Photinus pyralis) (UniProt P08659) (assay: Biochemical firefly luciferase enzyme assay for NPC (AID 624030; note: nearly all actives have a fitted effect of over 70% in size)). Details: purified P. pyralis luciferase, luminescence, 5 min; series mostly up to 58.6 µM.
Chain of Luciferin 4-monooxygenase (Photinus pyralis) (P08659 whole entry, looked up): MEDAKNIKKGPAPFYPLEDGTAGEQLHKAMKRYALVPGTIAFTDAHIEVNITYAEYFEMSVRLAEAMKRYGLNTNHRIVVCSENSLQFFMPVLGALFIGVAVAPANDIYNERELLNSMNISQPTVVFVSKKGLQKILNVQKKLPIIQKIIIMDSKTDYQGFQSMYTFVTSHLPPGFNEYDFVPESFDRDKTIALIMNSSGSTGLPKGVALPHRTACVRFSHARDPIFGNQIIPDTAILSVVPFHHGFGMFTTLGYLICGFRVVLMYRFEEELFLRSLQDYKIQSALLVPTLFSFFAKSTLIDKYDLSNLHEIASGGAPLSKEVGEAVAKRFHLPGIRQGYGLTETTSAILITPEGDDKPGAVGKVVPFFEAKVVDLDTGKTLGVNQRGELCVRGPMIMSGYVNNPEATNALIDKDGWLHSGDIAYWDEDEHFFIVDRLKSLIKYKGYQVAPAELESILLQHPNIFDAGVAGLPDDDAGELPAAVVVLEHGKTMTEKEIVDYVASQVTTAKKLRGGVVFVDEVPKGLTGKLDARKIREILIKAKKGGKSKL
How it was run: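 Counter-screen for direct inhibition of the luciferase enzyme by approved-drug library compounds, run at 10 nM enzyme in 50 mM Tris acetate (final). Luminescence was read within 5 min of enzyme-buffer addition and normalized to PTC124 versus DMSO (0%).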
In the case of `CC1(COc2ccc(CC3SC(=O)NC3=O)cc2)CCCCC1` (stereo unspecified), the Potency is reported as 16.1 µM (active). In the case of `CCCCCCCCCCCCCC(=O)OC(C)C`, the Potency is reported as “inactive”. In the case of `OC[C@H]1O[C@@H]2O[C@H]3[C@H](O)[C@@H](O)[C@@H](O[C@H]4[C@H](O)[C@@H](O)[C@@H](O[C@H]5[C@H](O)[C@@H](O)[C@@H](O[C@H]6[C@H](O)[C@@H](O)[C@@H](O[C@H]7[C@H](O)[C@@H](O)[C@@H](O[C@H]8[C@H](O)[C@@H](O)[C@@H](O[C@H]1[C@H](O)[C@H]2O)O[C@@H]8CO)O[C@@H]7CO)O[C@@H]6CO)O[C@@H]5CO)O[C@@H]4CO)O[C@@H]3CO`, the Potency is reported as “inactive”. For `CCCCCCCCCCCCCCCCO`, the Potency was “inactive”. With `CCOc1ccc(NC(C)=O)cc1` the Potency was “inactive”. `C=C[C@@]1(C)CC(=O)[C@]2(O)[C@@]3(C)[C@@H](O)CCC(C)(C)[C@@H]3[C@H](O)[C@H](OC(C)=O)[C@@]2(C)O1` was tested, and the Potency was “inactive”. For `CCOc1ccccc1C(N)=O`, the Potency was “inactive”. In the case of `C#C[C@]1(O)CC[C@H]2[C@@H]3CCC4=Cc5oncc5C[C@]4(C)[C@H]3CC[C@@]21C`, the Potency is reported as “inactive”. In the case of `CCCN(CCC)S(=O)(=O)c1ccc(C(=O)O)cc1`, the Potency is reported as “inactive”. For `CCCCC(CC)COC(=O)c1ccc(N(C)C)cc1` (stereo unspecified), the Potency was “inactive”. In the case of `COc1ccc(C(Cl)=C(c2ccc(OC)cc2)c2ccc(OC)cc2)cc1`, the Potency is reported as “inactive”. `O=C(O)c1ccc(S(=O)(=O)N(Cl)Cl)cc1` was tested, and the Potency was “inactive”. For `CCCCCCCC/C=C\CCCCCCCCN`, the Potency was “inactive”. With `CC(C)(C)CC(C)(C)c1ccc(O)c(-n2nc3ccccc3n2)c1` the Potency was “inactive”. `NCCNc1cccc2ccccc12` was tested, and the Potency was “inactive”. In the case of `C/C=C/c1ccc(O)c(OC)c1`, the Potency is reported as “inactive”.
